This is an account of results in PubChem BioAssay AID588342 (National Center for Advancing Translational Sciences (NCATS), 2011).

Hit rate of the full screen: of about 360,000 compounds, about 25,000 (6.9%) were called active. Where a call stands in place of a potency, no number is given. About 9% were inconclusive and are not listed. This is one part of a sample in which actives are shown more often than they occur. Calls follow the shape of the dose curve; as a rule, active = well fitted inhibition curve with a large enough effect; inconclusive = small, poorly fitted or top-dose-only effect; inactive = flat fitted curve, though single readings scatter.
Potency is read from the fitted curve at half-maximal effect.

For this assay, the target named is Luciferin 4-monooxygenase (Photinus pyralis) (UniProt P08659). Briefly: qHTS profiling assay for firefly luciferase inhibitor/activator using purifed enzyme and Km concentrations of substrates (counterscreen for miR-21 project). Also: nearly all actives have a fitted effect of over 55% in size. Conditions: purified FLuc, luminescence inhibition; series mostly up to 57.5 µM. A digest of the protocol: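 Purified P. pyralis luciferase, 10 nM final, with Km-level 10 uM D-luciferin and 10 uM ATP in 50 mM Tris acetate pH 7.5, 10 mM Mg acetate, 0.01% Tween-20, 0.05% BSA; 6-point qHTS titration about 60 µM downward; luminescence read.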
Sequence of Luciferin 4-monooxygenase (Photinus pyralis) (P08659 whole entry, looked up): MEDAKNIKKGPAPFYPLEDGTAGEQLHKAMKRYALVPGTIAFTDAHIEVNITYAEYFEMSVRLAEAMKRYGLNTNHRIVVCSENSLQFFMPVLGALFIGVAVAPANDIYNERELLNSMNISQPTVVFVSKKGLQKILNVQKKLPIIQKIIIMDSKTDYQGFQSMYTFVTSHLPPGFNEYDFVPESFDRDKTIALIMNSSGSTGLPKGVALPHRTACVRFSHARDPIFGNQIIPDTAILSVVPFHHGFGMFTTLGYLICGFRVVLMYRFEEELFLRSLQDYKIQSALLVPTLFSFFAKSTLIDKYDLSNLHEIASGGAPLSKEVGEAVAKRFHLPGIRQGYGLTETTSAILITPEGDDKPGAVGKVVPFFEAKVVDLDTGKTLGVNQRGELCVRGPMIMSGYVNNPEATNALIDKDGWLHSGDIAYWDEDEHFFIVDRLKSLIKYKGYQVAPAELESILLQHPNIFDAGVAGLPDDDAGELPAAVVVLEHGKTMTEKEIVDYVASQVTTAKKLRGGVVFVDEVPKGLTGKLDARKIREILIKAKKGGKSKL
A general note: Quantitative high-throughput screening tests each substance at several concentrations.
Consider `ClC1(Cl)CC1CSc1ncn[nH]1` (configuration not stated), for which the Potency entry is “inactive”.

Take `COc1ccc(C2NC(=O)N(C)C3=C2C(=O)N(c2ccc(C(=O)O)cc2)C3)cc1` (configuration not stated): the Potency entry was “inactive”.

Regarding `COC(=O)C1=C(C)NC(=S)NC1c1ccc(OCC(=O)N2CC(C)OC(C)C2)c(OC)c1` (configuration not stated), the Potency entry is “inactive”.

With `CS(=O)(=O)Nc1cccc(-c2cn3ccccc3n2)c1`, the Potency was 23.9 µM (active).

In the case of `O=C(CCS(=O)(=O)Cc1ccccc1)Nc1ccc2c(c1)OCCO2`, the Potency entry was “inactive”.

Turning to `CCN(C(=O)CSc1ncnc2sccc12)c1c(N)n(Cc2ccccc2)c(=O)[nH]c1=O`, the Potency entry was “inactive”.

Turning to `CCOc1ccc(CCNC(=O)c2ccc3c(c2)sc2nc(-c4ccc(F)cc4)cn23)cc1OCC`, the Potency entry is “inactive”.

Regarding `COc1cc(C(=O)NCCS(=O)(=O)N2CCN(c3ccccc3)CC2)cc(OC)c1OC`, the Potency entry was “inactive”.

Consider `O=C(CSc1nnc(SCc2ccc(F)cc2)s1)Nc1ccc(C(=O)O)cc1`, for which the Potency was 5.36 µM (active).

Turning to `O=C(CSCc1ccc(Cl)cc1)N1CCCCC1`, the Potency was 16.9 µM (active).

Consider `COc1ccc(NS(=O)(=O)c2ccc(Oc3c(C#N)cccc3C#N)cc2)cc1`, for which the Potency result is “inactive”.

For `CCOC(=O)c1cc2c(=O)n3ccccc3nc2n(CC2CCCO2)c1=NC(=O)c1ccccc1F` (configuration not stated), the Potency result was “inactive”.

As to `COc1ccc(NC(=O)c2cnc(NS(=O)(=O)c3ccccc3)nc2)cc1`, the Potency entry was “inactive”.

Regarding `COc1ccccc1C(=O)NC(CCSC)C(=O)N1CCN(C(C)=O)CC1` (configuration not stated), the Potency entry was “inactive”.

As to `CCOC(=O)c1ccc2c(c1)N(Cc1cccc(OC)c1)C(=O)c1ccccc1S2(=O)=O`, the Potency entry was “inactive”.

On to `COCCNC(=O)NC(=O)COC(=O)C1(c2ccc(Cl)cc2)CC1`, for which the Potency result is “inactive”.

With `Cc1ccc(/C=C2\CCn3c2nc2cc(C(=O)O)ccc2c3=O)c(C)c1`, the Potency entry is “inactive”.

`COc1cccc(/C(C)=N/Nc2ncc(Cl)cc2Cl)c1`: the Potency was 19 µM (active).

Turning to `Cc1ccccc1OC/C(O)=C(\C#N)c1nc2ccccc2[nH]1`, the Potency entry is “inactive”.

For the compound `COc1ccccc1NC(=O)CSC1=Nc2ccccc2C2=NC(CC(=O)NCc3cccs3)C(=O)N12` (configuration not stated), the Potency entry is “inactive”.

As to `Cc1nc2cc(NCc3cccs3)ccc2n1C`, the Potency was 15.1 µM (active).

With `COc1ccc(C2=NS(=O)(=O)N(C)C(C(=O)N(C)Cc3ccccc3)=C2)cc1`, the Potency entry is “inactive”.

Consider `COc1cc(OC)cc(C(=O)Nc2cc3nn(-c4ccccc4)nc3cc2Cl)c1`, for which the Potency was 5.36 µM (active).

Regarding `O=C(O)c1cccc(N=NN2CCCCCC2)c1`, the Potency was 6.75 µM (active).

In the case of `Cc1ccc(S(=O)(=O)c2nc(NCCCn3ccnc3)sc2Cl)cc1`, the Potency result is “inactive”.

Turning to `COc1cccc(CNC(=O)CCCC(=O)Nc2cccc([N+](=O)[O-])c2)c1`, the Potency entry is “inactive”.

`COC(=O)c1cccc(Cn2nnc3sc4c(c3c2=O)CCC(C(C)(C)C)C4)c1` (configuration not stated): the Potency entry was “inactive”.

Take `Nc1[nH]c(=S)nc2nc(-c3ccccc3)c(-c3ccccc3)nc12`: the Potency entry is “inactive”.

Turning to `COc1ccc(-c2[nH]ncc2/C=N/NC(=O)c2cc(Br)ccc2O)c(OC)c1`, the Potency result was “inactive”.

As for `COc1ccccc1CN1CCC(CNC(=O)c2cnn(-c3cccc(Cl)c3)c2C2CCN(C(=O)OC(C)(C)C)CC2)CC1`, the Potency entry is “inactive”.

For the compound `Cc1ccc(-c2nn(-c3cccc(F)c3)cc2CNCCc2ccncc2)o1`, the Potency is 15.1 µM (active).

Regarding `COc1ccc(C)cc1NC(=O)CN1c2cccc3cccc(c23)S1(=O)=O`, the Potency entry was “inactive”.

Turning to `COc1ccc2c(c1)c(N1CCCC1=O)c(C(=O)Nc1ccc(OC)c(Cl)c1)n2C`, the Potency result is “inactive”.

For `O=C(Cn1c(-c2cccs2)cc2ccccc21)NCCc1ccc(Cl)cc1`, the Potency result is “inactive”.

As to `COc1ccc(C(=O)CCC(=O)Nc2ccc(Cl)cc2)cc1`, the Potency result is “inactive”.

As for `Cc1c(NC(=O)c2cccnc2)c(=O)n(-c2ccccc2)n1C`, the Potency result was “inactive”.

As to `Cc1ccc(COc2ccc(/C=N/NC(=O)CN3CCCCC3)cc2)cc1`, the Potency result is “inactive”.

With `CC(=O)NCCC(=O)Nc1nc(-c2ccc3c(c2)OCCO3)cs1`, the Potency is 19 µM (active).

For `O=C(Nc1ncccc1O)c1ccc(S(=O)(=O)N2CCCC2)cc1`, the Potency entry was “inactive”.

On to `COc1ccc(-n2cnnc2SCC(=O)Nc2cccc(S(N)(=O)=O)c2)cc1`, for which the Potency entry was “inactive”.

As for `O=C(c1ccc(Cl)s1)N(Cc1nnc(-c2ccccc2Cl)o1)C1CC1`, the Potency is 19 µM (active).

As for `COc1ccc(C2=CC(c3cccc(OC)c3)n3nnnc3N2)cc1` (configuration not stated), the Potency result was “inactive”.

Regarding `Cc1ccc(-n2nnnc2CNC(=O)c2ccccc2C)cc1C`, the Potency result is “inactive”.

Consider `COc1ccc(NC(=O)C(Br)C(C)C)cc1` (configuration not stated), for which the Potency result was “inactive”.

With `CCOc1ccc(-n2c(SCC(N)=O)nnc2-c2ccco2)cc1`, the Potency result is “inactive”.

Consider `CCOc1ccc(C(=O)Nc2ccc(CN3CCOCC3)cc2)cc1Cl`, for which the Potency was 7.57 µM (active).

With `COC(=O)C1(C)NC(c2ccc(C)cc2)C2C(=O)N(c3ccc(F)cc3)C(=O)C21` (configuration not stated), the Potency entry was “inactive”.

With `CC(=O)N1CCc2cc(Br)cc(S(=O)(=O)CCC(=O)NCCc3ccc(Cl)cc3)c21`, the Potency result is “inactive”.

For the compound `Cc1ccc2nc(C)c3c(c2c1)N(c1ccccc1)CC3`, the Potency result is “inactive”.

Regarding `C/C(=N\NC(=O)c1ccc(NS(=O)(=O)c2cccs2)cc1)c1ccc2ccccc2c1`, the Potency is 19 µM (active).

For the compound `CCc1ccc2oc(-c3ccc(NC(=O)c4cc5ccccc5o4)cc3)nc2c1`, the Potency result was “inactive”.

Regarding `COC(=O)c1ccc(-c2nc3cc(NC(C)=O)ccc3o2)cc1`, the Potency entry is “inactive”.

Take `COc1ccc(/C=C(/NC(=O)c2ccco2)C(=O)Nc2ccc(C(C)=O)cc2)cc1`: the Potency result was “inactive”.

For the compound `COc1ccc(C(=O)NCc2ccc(Cl)cc2)cc1S(=O)(=O)N1CCCC1`, the Potency result was “inactive”.

As for `CCOC(=O)/C(=N\Nc1cc(Cl)ccc1Cl)N1CCN(C)CC1`, the Potency result is “inactive”.

Regarding `Cc1ccc2c(N)c(C(=O)c3ccccc3)sc2n1`, the Potency was 21.3 µM (active).

Regarding `CCn1nccc1C(=O)Nc1ccc(Cl)c(Cl)c1`, the Potency is 21.3 µM (active).

With `COc1ccc(-c2nc(CN3CCC(C(=O)NCc4ccccc4)CC3)c(C)o2)cc1OC`, the Potency result was “inactive”.

For the compound `Cc1cc(=O)[nH]c(SCC(=O)Nc2ccc(Br)cc2)n1`, the Potency result is “inactive”.

As to `CC(=C/c1ccccc1)/C=N/NC(=O)c1cc(C)oc1C`, the Potency was 1.35 µM (active).

As for `CN(C)c1cccc(C(=O)N2CCC(n3nccc3NC(=O)C3CCOC3)CC2)c1` (configuration not stated), the Potency entry was “inactive”.

Consider `CCOC(=O)c1ccc(NC(=O)CNC(=O)c2ccco2)cc1`, for which the Potency result was “inactive”.

Consider `CC1CCC2(CC1)N=C(c1ccccc1)C(=O)N2CC(=O)Nc1ccc(F)c(Cl)c1` (configuration not stated), for which the Potency result is “inactive”.

As for `O=C(N/N=C/c1c[nH]c2ccccc12)c1cc2ccccc2o1`, the Potency is 13.5 µM (active).

As for `Cc1ccccc1CNC(=O)CSc1nnc(C)c2c(C)n(-c3ccccc3)nc12`, the Potency entry is “inactive”.

Regarding `CN(CC(=O)Nc1cccc(F)c1)C(=O)CC1CCCC1`, the Potency entry is “inactive”.

Consider `COc1cc(/C=N\Nc2nc(-c3cccs3)c(NC(C)=O)s2)ccc1O`, for which the Potency was 7.57 µM (active).
